{"source": "PubChem BioAssay AID463173", "about": "(ICCB-Longwood Screening Facility, Harvard Medical School, 2010)", "note": "The whole screen tested about 52,000 compounds, of which about 4,300 (8.3%) were called active. The full list was thinned out, with actives kept by preference. Unmarked numbers belong to inactive results. Rule as the data show it: active = survival mostly below about 52% (no sharp cut-off); inactive = mostly above about 56%."}
{"tested_on": "DeltatarO mutant", "test": "S. aureus survival, RN4220 and DeltatarO strains – OD600, teichoic acid synthesis inhibitors, primary screen (AID 463173)", "conditions": "S. aureus RN4220 wild type/DeltatarO growth, OD600, 18 h, hits give low values, screened at 18.75 µg/mL (by protocol)"}
{"molecule": "CCc1ccc(N(CC)C(=O)Cn2c(=O)oc3ccccc32)cc1", "survival": "70%"}
{"molecule": "COc1c(Cl)cc(C(=O)Nc2cc(-c3nc4ccccc4[nH]3)ccc2C)cc1Cl", "survival": "49%"}
{"molecule": "N#Cc1ccccc1Cn1c(=O)n(-c2ccc(F)c(Cl)c2)c(=O)c2sccc21", "survival": "112%"}
{"molecule": "COc1ccc(OCC(=O)OCc2cc(=O)n3nc(-c4cccs4)sc3n2)cc1", "survival": "94%"}
{"molecule": "CCCn1c(CCC(=O)Nc2cc(OC)cc(OC)c2)nc2cccnc21", "survival": "78%"}
{"molecule": "O=C(C1CCN(S(=O)(=O)c2ccc(Br)s2)CC1)N1CCN(c2cccc(Cl)c2)CC1", "survival": "76%"}
{"molecule": "Cc1cccc(CCNC(=O)c2ccc(CSCc3cccc(Cl)c3)o2)c1", "survival": "70%"}
{"molecule": "Cc1cccc(CNC(=O)c2ccc3nc(Cc4ccccc4)oc3c2)c1", "survival": "124%"}
{"molecule": "O=C1CCSC2(C(=O)N(Cc3ccc(F)cc3)c3ccccc32)N1c1ccc(F)c(F)c1", "note": "(centres undefined)", "survival": "83%"}
{"molecule": "Cc1cccc(-c2nc3c4ccccc4nc(N4CCN(c5cccc(Cl)c5)CC4)n3n2)c1", "survival": "71%"}
{"molecule": "CCn1c(=O)cc(OCC(=O)NCc2ccc(F)cc2Cl)c2ccccc21", "survival": "105%"}
{"molecule": "Cc1ccc(NC(=O)Cn2nc(C(F)(F)F)c3c2CCCC3)cc1", "survival": "120%"}
{"molecule": "Cn1nnc(C(O)CNCc2ccc(F)cc2)n1", "note": "(centres undefined)", "survival": "105%"}
{"molecule": "Cn1c(=S)[nH]c2c(c1=O)C1(CCCC1)Cc1ccccc1-2", "survival": "80%"}
{"molecule": "CC(C)(C)C1CCc2c(sc(NC(=O)c3cc4ccccc4c(=O)o3)c2C(N)=O)C1", "note": "(centres undefined)", "survival": "44% (active)"}
{"molecule": "Cc1ccc(-c2nnn3c2nc(N2CCC(C)CC2)c2ccccc23)cc1", "survival": "-6% (active)"}
{"molecule": "COc1ccccc1Nc1ncnc2scc(-c3ccc(F)cc3)c12", "survival": "115%"}
{"molecule": "Cc1nc(N2CCOCC2)c2c(C(=O)N3CCN(c4cccc(C(F)(F)F)c4)CC3)c(C)oc2n1", "survival": "105%"}
{"molecule": "CCC(Sc1nc2ncccc2[nH]1)C(=O)Nc1ccccc1F", "note": "(centres undefined)", "survival": "112%"}
{"molecule": "COc1ccccc1C(=O)Nc1nnc(S(=O)(=O)N(C)c2ccc(Cl)cc2)s1", "survival": "95%"}
{"molecule": "CCOc1ccc(NC(=O)c2c(NC(=O)Cc3ccccc3)sc3c2CCCC3)cc1", "survival": "45% (active)"}
{"molecule": "Cc1nc2c(C(=O)NCCc3ccc(Cl)cc3)cnn2c(C)c1Cc1ccc(F)cc1", "survival": "69%"}
{"molecule": "CCOC(=O)c1ccc(N2C(=O)c3n[nH]c(-c4ccco4)c3C2c2ccc(C(=O)OC)cc2)cc1", "note": "(centres undefined)", "survival": "89%"}
{"molecule": "Cc1sc2c(c1C)c(=O)n(CCc1ccccc1)c(=O)n2Cc1ccccc1Cl", "survival": "103%"}
{"molecule": "CC(C)(C)c1ccc(CSC2=Nc3ccccc3C3=NC(CC(=O)NCc4cccs4)C(=O)N23)cc1", "note": "(centres undefined)", "survival": "68%"}
{"molecule": "Cc1cc(F)ccc1-n1nnc(C(N)=O)c1C", "survival": "76%"}
{"molecule": "Cc1cccc(NC(=O)C2CCC(CNS(=O)(=O)c3ccc(Br)s3)CC2)c1", "note": "(centres undefined)", "survival": "52% (active)"}
{"molecule": "CCOC(=O)c1ccc(NC(=O)c2c(NCc3cccs3)sc3c2CCCCC3)cc1", "survival": "104%"}
{"molecule": "Cc1ccsc1CN(Cc1ccco1)C(=O)c1ccc(Cl)cc1", "survival": "34% (active)"}
{"molecule": "COc1cc(OC)c(NC(=O)CCn2cccn2)cc1Cl", "survival": "79%"}
{"molecule": "Cc1ccc(CCNC(=O)c2c(C)oc3nc(C)nc(N4CCOCC4)c23)cc1", "survival": "106%"}
{"molecule": "CC(C)Nc1ccc(-c2nc(-c3ccncc3)no2)cc1[N+](=O)[O-]", "survival": "79%"}
{"molecule": "Cc1c(NC(=O)c2ccc(-c3cccc([N+](=O)[O-])c3)o2)cccc1-c1nc2cc(Cl)ccc2o1", "survival": "52%"}
{"molecule": "COC(=O)c1c(-c2ccc(Cl)cc2)noc1N1CCN(c2cccc(C)c2C)CC1", "survival": "79%"}
{"molecule": "Cc1ccc2nc(N(Cc3cccnc3)C(=O)c3cccs3)sc2c1", "survival": "71%"}
{"molecule": "O=C(CSc1oc(-c2ccc(F)cc2)nc1S(=O)(=O)c1ccc(Br)cc1)NC1CCCCC1", "survival": "64%"}
{"molecule": "O=C(c1cnn(-c2ccc(F)cc2)c1-n1cccc1)N1CCN(c2cccc(Cl)c2)CC1", "survival": "70%"}
{"molecule": "CCCCn1c(SCC(=O)c2ccccc2)nc2c(sc3ccccc32)c1=O", "survival": "17% (active)"}
{"molecule": "CS(=O)(=O)CCC(C(=O)Nc1cccc(C(F)(F)F)c1)N1Cc2ccccc2C1=O", "note": "(centres undefined)", "survival": "17% (active)"}
{"molecule": "O=C(NCCS(=O)(=O)N1CCN(c2ccc(F)cc2)CC1)c1cc(=O)c2ccccc2o1", "survival": "94%"}
{"molecule": "Cc1cc(C)c(-c2n[nH]c3c2C(c2ccccc2F)N(Cc2ccco2)C3=O)c(O)c1", "note": "(centres undefined)", "survival": "2% (active)"}
{"molecule": "COc1ccc(-n2c(=O)c3ccc(C(=O)NCc4ccc(C)cc4)cc3n(CC(=O)Nc3cccc(F)c3)c2=O)cc1", "survival": "79%"}
{"molecule": "COCCNC(=O)c1ccc2c(c1)NC(=O)C(CS(=O)(=O)Cc1ccc(F)cc1Cl)N2", "note": "(centres undefined)", "survival": "130%"}
{"molecule": "O=C(COc1ccc(F)cc1)Nc1ccc(Cl)c(-c2nc3ccccc3[nH]2)c1", "survival": "26% (active)"}
{"molecule": "COc1ccc(OCc2nnc(SCC(=O)N(C3CCCCC3)C3CCCCC3)o2)cc1", "survival": "72%"}
{"molecule": "COc1ccc(-c2cc(C(=O)Nc3c(C)n(C)n(-c4ccccc4)c3=O)no2)cc1", "survival": "46% (active)"}
{"molecule": "CCC(=O)Nc1cc(-c2cccc(C)c2)nn1-c1ccccc1", "survival": "83%"}
{"molecule": "Cc1cc2ncn(CCC(=O)Nc3ccccc3F)c2cc1C", "survival": "103%"}
{"molecule": "COc1ccc(NC(=O)CSc2c3c(nc4ccccc24)CCC3)c(OC)c1", "survival": "110%"}
{"molecule": "CC(=O)c1ccc(NC(=O)Cn2cc(S(=O)(=O)Cc3ccccc3Cl)c3ccccc32)cc1", "survival": "74%"}
{"molecule": "C/C(=N\\NC(=O)c1ccco1)c1ccc(C)o1", "survival": "80%"}
{"molecule": "CCOC(=O)COc1ccc(F)cc1C(=O)c1ccn2nc(-c3ccc(C)cc3)cc2n1", "survival": "80%"}
{"molecule": "Cc1oc(-c2ccc(Cl)cc2)nc1Cn1c(=O)cc(-c2ccccc2)c2c(C)nn(C)c21", "survival": "88%"}
{"molecule": "Cc1ccc(-n2nc(C(=O)N3CCN(c4ccccc4)CC3)c(=O)n(C)c2=O)cc1", "survival": "124%"}
{"molecule": "COc1cccc(-n2c(SCC(N)=O)nc3c(oc4ccccc43)c2=O)c1", "survival": "67%"}
{"molecule": "N#Cc1ccc(CSc2nnc(-c3ccc(Br)cc3)o2)cc1", "survival": "87%"}
{"molecule": "CC(Oc1ccccc1F)C(=O)Nc1ccc(-c2nc3ccccc3s2)cc1", "note": "(centres undefined)", "survival": "107%"}
{"molecule": "COc1ccccc1N1CCN(CC(O)COc2ccc(Cl)c(C)c2)CC1", "note": "(centres undefined)", "survival": "59%"}
{"molecule": "COc1ccc(-c2csc(-c3c(N)c(C(=O)c4ccc(OC)c(OC)c4)n4ccccc34)n2)cc1", "survival": "75%"}
{"molecule": "CCOC(=O)c1c(-c2ccccc2)oc2ccc(OCc3ccc(C)cc3)cc12", "survival": "30% (active)"}
{"molecule": "Cc1ccc2onc(CNC(=O)NCc3ccc(Cl)cc3)c2c1", "survival": "77%"}
{"molecule": "CC(C)NC(=O)Cn1nnc(-c2ccc(Cl)cc2)n1", "survival": "82%"}
{"molecule": "CCOc1ccccc1NC(=O)c1nc(S(=O)(=O)Cc2cccc(C)c2)ncc1Cl", "survival": "66%"}
{"molecule": "Cc1cc(C)cc(OCC(=O)Nc2cccc(-c3nc4ccccc4[nH]3)c2)c1", "survival": "31% (active)"}
{"molecule": "COC(=O)c1ccc(NC(=O)CCc2c(C)nc3c(c(C)nn3C(C)(C)C)c2C)cc1", "survival": "59%"}
{"molecule": "COc1ccccc1CNC(=O)c1c(O)nc2c(C)cccn2c1=O", "survival": "69%"}
{"molecule": "CCN1c2ccccc2-c2nc(SCC(=O)Nc3c(C)cc(C)cc3C)ncc2S1(=O)=O", "survival": "102%"}
{"molecule": "CCOc1ccc(C(=O)c2cn(Cc3cccc(OC)c3)c3cc4c(cc3c2=O)OCO4)cc1", "survival": "72%"}
{"molecule": "CCc1ccc(NC(=O)CSc2nccn2C2CCCC2)cc1", "survival": "70%"}
{"molecule": "Oc1cccc(C(Nc2ccccn2)c2ccc3cccnc3c2O)c1Cl", "note": "(centres undefined)", "survival": "26% (active)"}
{"molecule": "CCOC(=O)c1cnc2ccc(OCC)cc2c1N1CCN(c2cccc(Cl)c2)CC1", "survival": "3% (active)"}
{"molecule": "CCOCCCNC(=O)C(c1ccc(OC)cc1)N(Cc1ccc2c(c1)OCO2)C(=O)c1ccccc1O", "note": "(centres undefined)", "survival": "62%"}
{"molecule": "Cc1cc(-c2nc3ncccc3o2)ccc1NC(=O)c1ccccc1Br", "survival": "27% (active)"}
{"molecule": "Cc1cc(C)c(NS(=O)(=O)c2ccc3c(c2)NC(=O)CCS3)c(C)c1", "survival": "76%"}
{"molecule": "Cc1ccc(-c2nnc(Nc3ccc(O)cc3)c3ccccc23)cc1S(=O)(=O)N1CCCCC1", "survival": "104%"}
{"molecule": "O=c1c2cccnc2n(Cc2ccccc2F)c(=O)n1Cc1ccccc1Cl", "survival": "62%"}
{"molecule": "COc1ccc(-c2cc(C(F)(F)F)nc(SCC(=O)NCc3ccc(OC)c(OC)c3)n2)cc1", "survival": "60%"}
{"molecule": "COc1ccc(CNC(=O)c2cnc3sc(N4CCCC4)nn3c2=O)c(OC)c1", "survival": "70%"}
{"molecule": "CCn1nnc2cc(C(=O)Nc3ccc(OC)cc3)ccc21", "survival": "102%"}
{"molecule": "Cc1ccc(-c2c3c(=O)n(C)c(=O)n(C)c3c3c(C(F)(F)F)nc4ccccc4n23)cc1", "survival": "77%"}
{"molecule": "Cc1ccc(-c2nc3cc(NC(=O)c4cc5ccccc5o4)ccc3o2)cc1", "survival": "72%"}
{"molecule": "CCOc1cc(C#N)c(NC(=O)Cn2nnc(-c3ccc(C)cc3)n2)cc1OCC", "survival": "42% (active)"}
{"molecule": "CCN(CC)c1nc(OCC(F)(F)F)nc(N(c2ccccc2)c2ccccc2)n1", "survival": "76%"}
{"molecule": "CCc1ccccc1NC(=O)N1CCC(CN2CCc3ccccc3C2)CC1", "survival": "76%"}
